# An excerpt weighted towards active compounds, which were near 31% of everything screened.
# CYP2C9 inhib: blockers of cytochrome P450 2C9 activity – biochemical, luminescence, ADME assay, primary screen | P11712 | 96,000 tested, 20% active | CYP2C9 Supersomes, luciferin-H conversion | inhibition, % at 5 µM;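 active = blocking of liver enzyme CYP2C9 beyond about 50% at 5 µM, limit read from the data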
# CYP2C9 activ: human CYP2C9 activators, primary screen, biochemical, luminescence | Cytochrome P450 2C9 (Homo sapiens), P11712 | recombinant CYP2C9, luciferin-H conversion; stronger effect = higher value; factor 1 = untreated enzyme, 0 = blocked | activation factor at 5 µM | 96,000 tested, 1.4% active | AID 1024, 2008;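 active = activation factor of 2 or more for CYP2C9 at a 5 µM dose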;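 note: 0 = sulfaphenazole-blocked wells and 1 = vehicle-only wells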
# CYP2C19 inhib: blockers of cytochrome P450 2C19 activity – biochemical, luminescence, ADME assay, primary screen; P33261; CYP2C19 Supersomes, luciferin-H EGE luminescence, 30 min; inhibition, % at 5 µM; 96,000 tested, 21% active; AID 778, 2007;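 active = CYP2C19 inhibition above a set limit at 5 µM in the primary screen, cut at about 50% in these data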;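 note: plate controls were negative control wells for no effect and 2.5 mM tranylcypromine positive control for full effect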
# PLAP act: PLAP enzyme activators, biochemical, luminescence, HTS. activation fold at 20 µM. 96,000 tested, 1.2% active. purified PLAP enzyme, luminescent substrate read-out; stronger effect = higher value. AID 696, 2007. Alkaline phosphatase, placental type (Homo sapiens), P05187; in the data active = activation fold above about 2
# Target sequence (P05187 whole entry, looked up): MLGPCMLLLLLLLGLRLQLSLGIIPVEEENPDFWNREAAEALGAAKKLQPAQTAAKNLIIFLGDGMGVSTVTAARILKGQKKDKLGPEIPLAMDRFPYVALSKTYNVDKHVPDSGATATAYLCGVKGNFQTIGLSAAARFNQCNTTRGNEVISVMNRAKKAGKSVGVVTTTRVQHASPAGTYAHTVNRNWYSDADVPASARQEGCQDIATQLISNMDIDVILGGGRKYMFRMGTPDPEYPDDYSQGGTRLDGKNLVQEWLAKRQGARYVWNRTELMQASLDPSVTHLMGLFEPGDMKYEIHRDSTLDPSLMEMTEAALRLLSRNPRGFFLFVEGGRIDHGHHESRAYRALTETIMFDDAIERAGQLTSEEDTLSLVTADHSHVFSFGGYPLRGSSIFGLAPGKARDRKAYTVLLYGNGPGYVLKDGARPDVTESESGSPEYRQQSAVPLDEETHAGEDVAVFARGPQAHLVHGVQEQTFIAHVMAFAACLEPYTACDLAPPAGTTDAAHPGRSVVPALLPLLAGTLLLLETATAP
# CYP2C19 act: human CYP2C19 activators, primary screen, biochemical, luminescence; Cytochrome P450 2C19 (Homo sapiens), P33261; recombinant CYP2C19, luciferin-H EGE luminescence; stronger effect = higher value; 0 = fully inhibited enzyme, 1 = untreated enzyme; activation factor at 5 µM; 96,000 tested, under 10 active;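 active = activation factor of at least 2 at 5 µM in the primary screen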;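 note: 0 = wells with 2.5 mM tranylcypromine and 1 = vehicle-only wells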
# * hit, by the source's call; . = no result shown.
SMILES,CYP2C9 inhib,CYP2C9 activ,CYP2C19 inhib,PLAP act,CYP2C19 act
N#Cc1c(NC(=O)c2ccc(-c3ccccc3[N+](=O)[O-])o2)sc2c1CCCC2,99.3*,0,49.5,1.1,0.5
COc1ccc(C(=O)Oc2cc(/C=N/NS(=O)(=O)c3ccccc3)ccc2OC)cc1,32.8,0.7,18.9,1.1,0.8
COC(=O)c1c[nH]n2c(=O)cc(CCl)nc12,24.3,0.8,-8.2,1.4,1.1
COc1c(F)c(F)c(C(=O)Nc2cccc(Cl)c2N2CCOCC2)c(F)c1F,-14.1,1.1,-12.3,1,1.1
COc1ccccc1Nc1ncccc1C(=O)NCc1ccccc1,24.3,0.8,15.4,1.1,0.8
O=C(CN(Cc1ccccc1)C(=O)c1ccco1)NCc1ccc(F)cc1,44.1,0.6,83.5*,0.9,0.2
COc1ccccc1C(=O)NCC(=O)n1nc(C)cc1C,-197.3,3*,5.3,0.9,0.9
O=C(CNC(=O)c1ccccc1)NCC1COc2ccccc2O1 (stereo not given),16.5,0.8,26.5,0.7,0.7
Cc1ccc(S(=O)(=O)NCCC(=O)O)cc1,-20.6,1.2,2.3,0.9,1
Cc1ccc2[nH]c(=O)c(C(c3nnnn3C(C)(C)C)N(Cc3ccco3)CC3CCCO3)cc2c1 (stereo not given),3.6,1,8.9,1.1,0.9
COc1cc(NC(=O)c2ccc(Br)o2)ccc1NC(=O)c1ccccc1Cl,77.0*,0.2,98.3*,1.4,0
O=C(COc1ccc([N+](=O)[O-])cc1)NCc1ccccc1,15.7,0.8,.,1.1,.
NC1=NC(c2ccccc2Cl)n2c(nc3ccccc32)N1 (stereo not given),-3.0,1,-2.7,1.4,1
CC(C)(C)n1nc2c(c1NC(=O)COc1ccc(Cl)cc1)CSC2,86.1*,0.1,66.9*,1.6,0.3
CCCOC(=O)c1cccc(NC(=O)C(C)(C)C)c1,59.4*,0.4,79.0*,1.2,0.2
C=CCn1c(SCCC(=O)O)nc2c1c(=O)n(C)c(=O)n2C,-1.8,1,3.1,1,1
Cc1cc(=O)oc2ccc(OCC(=O)N3CCC(C)CC3)cc12,14.9,0.9,54.7*,1,0.5
O=C1C2(CCC13COC(c1ccc(O)cc1)OC3)COC(c1ccc(O)cc1)OC2 (stereo not given),-4.0,1,-8.7,1,1.1
Cc1ccc(S(=O)(=O)N(C)Cc2nc(-c3ccncc3)no2)cc1,69.0*,0.3,92.4*,0.8,0.1
COc1ccc(CNC(=O)CSc2nnnn2Cc2ccccc2)cc1,72.7*,0.3,79.3*,0.7,0.2
CCSC1=C(C#N)C(c2ccc(Cl)cc2)C2=C(CCCC2=O)N1 (stereo not given),93.7*,0.1,93.5*,0.8,0.1
O/N=C1/CCSc2ccccc21,-8.9,1.1,-3.2,1,1
Cc1cccc(-c2onc3ccc(C4(C)OCCO4)cc23)c1,93.4*,0.1,88.5*,1.8,0.1
CCOc1cc(/C=C2/SC(=O)N(CC(=O)N3CCc4ccccc4C3)C2=O)ccc1OCC(=O)O,2.8,1,0.6,1.2,1
O=C(COC(=O)c1cc(S(=O)(=O)N2CCOCC2)c(Cl)cc1Cl)Nc1ncc(C(F)(F)F)cc1Cl,6.1,0.9,2.9,1,1
SMILES,CYP2C9 inhib,CYP2C9 activ,CYP2C19 inhib,PLAP act,CYP2C19 act
O=c1cc(CSc2nnc(COc3ccccc3)o2)c2ccccc2[nH]1,27.3,0.7,46.3,0.9,0.5
Cc1ccc(/S(C)=N/S(=O)(=O)c2ccc(C)cc2)cc1 (stereo not given),-59.0,1.6,28.2,0.9,0.7
O=C(c1cc2ccccc2oc1=O)N(Cc1ccco1)C1CCS(=O)(=O)C1 (stereo not given),38.0,0.6,27.9,1.4,0.7
CCOC(=O)CCP(=O)(O)C(O)c1ccccc1 (stereo not given),-4.5,1,-14.6,1.1,1.1
CCCCNC(=O)CSc1nc2ccsc2c(=O)n1C1CCN(C(=O)OCC)CC1,56.0*,0.4,36.2,1.3,0.6
C=CCn1c(SCc2ccc(OC)cc2)nnc1-c1cccnc1,45.6,0.5,77.3*,1.4,0.2
O=C(CNC(=O)C1CCCCC1)Nc1ccc(Cl)cc1,25.1,0.7,43.3,0.9,0.6

# Screening results from PubChem BioAssay.
